Experimental data as given in PubChem BioAssay (NCI).
This is part of a sample that, as a whole, favours compounds with a hit. Of some 79,000 tested, about 15% had one in any assay. Unmarked numbers belong to inactive results. Calls of active or inactive are those of the source. Cut-off read from the data, not from the text of the source: active = growth inhibition above about 70%; inactive = the rest.

How the values were obtained:
[1] = NCI Yeast Anticancer Drug Screen. Data for the rad50 strain (AID 155);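 note: 0% = growth of vehicle-only cultures of the same strain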; conditions: S. cerevisiae rad50 strain growth inhibition, stronger effect = higher value
In short: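 Vehicle-treated cultures provide the reference for the growth inhibition reported for compound-exposed, repair-deficient yeast.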

[2] = NCI Yeast Anticancer Drug Screen. Data for the mec2-1 strain (AID 157); conditions: S. cerevisiae mec2-1 strain, stronger effect = higher value
In short: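 Compounds were applied to mec2-1 yeast cells. Their growth was then compared with that of vehicle-treated cultures to give growth inhibition.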

[3] = NCI Yeast Anticancer Drug Screen. Data for the sgs1 mgt1 strain (AID 161);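 note: 0% = growth of cultures given vehicle only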; conditions: S. cerevisiae sgs1 mgt1 strain, stronger effect = higher value
In short: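 This yeast growth screen uses a strain with defined DNA-repair lesions; compound-treated growth is compared with vehicle-treated growth.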

[4] = NCI Yeast Anticancer Drug Screen. Data for the cln2 rad14 strain (AID 165);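 note: 0% = growth equal to vehicle treated cultures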; conditions: S. cerevisiae cln2 rad14 strain, stronger effect = higher value
In short: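 Strain: cln2 rad14 yeast, altered in cell cycle control and DNA damage repair. Read-out: growth inhibition vs vehicle.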

[5] = NCI Yeast Anticancer Drug Screen. Data for the bub3 strain (AID 167); conditions: S. cerevisiae bub3 mutant strain, stronger effect = higher value
In short: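 Mutant yeast screening strain plus compound; vehicle-treated cultures serve as the 0% inhibition reference.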

[6] = NCI Yeast Anticancer Drug Screen. Data for the mlh1 rad18 strain (AID 175); conditions: S. cerevisiae mlh1 rad18 strain growth inhibition, stronger effect = higher value
In short: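 A repair-deficient yeast strain is exposed to test compound, and growth is scored relative to vehicle-treated controls.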

[7] = at 5.0 µM (retest, dose inferred, filed as 0.5)
[8] = at 50.0 µM (retest, dose inferred, filed as 5.0)

| Structure (SMILES) | growth inhibition [1, 7] | growth inhibition [1, 8] | growth inhibition ([1]; at 50.0 µM) | growth inhibition [2, 7] | growth inhibition [2, 8] | growth inhibition ([2]; at 50.0 µM) | growth inhibition [3, 7] | growth inhibition [3, 8] | growth inhibition ([3]; at 50.0 µM) | growth inhibition [4, 7] | growth inhibition [4, 8] | growth inhibition ([4]; at 50.0 µM) | growth inhibition [5, 7] | growth inhibition [5, 8] | growth inhibition ([5]; at 50.0 µM) | growth inhibition [6, 7] | growth inhibition [6, 8] | growth inhibition ([6]; at 50.0 µM) |
| --- | --- | --- | --- | --- | --- | --- | --- | --- | --- | --- | --- | --- | --- | --- | --- | --- | --- | --- |
| Fc1cccc(CSc2n[nH]c(=S)c3nc[nH]c23)c1 | 0% | -3% | 9.9% | -8% | -1% | 10% | -1% | -10% | 15.4% | -7% | -14% | 40.8% | -2% | -3% | -3.85% | -16% | -16% | 5.1% |
| CC(C(=O)O)C(N)C(=O)O (configuration not stated) | -1% | 4% | 99.5% (active) | -1% | -6% | 99.6% (active) | -2% | 2% | 99.3% (active) | 6% | -6% | 99.5% (active) | 4% | -7% | 99.6% (active) | -2% | 3% | 99.5% (active) |
| COC1OC(CBr)C(OC(C)=O)C(OC(C)=O)C1OC(C)=O (configuration not stated) | 7% | -3% | 5.9% | 5% | 3% | 13.2% | 8% | 3% | -3.6% | 5% | 30% | 8.7% | 6% | 3% | 82.3% (active) | -2% | 2% | 18.9% |
| CCN(CC)CCCNc1cccc2ccc(OC)nc12 | 1% | 50% | 73.8% (active) | 0% | 24% | 13% | -9% | 60% | 66% | -1% | 33% | 32.7% | 2% | 40% | 51.8% | 4% | 28% | 53.5% |
| CCOC(=O)N1C=CC(=C2C(=C3C=CN(C(=O)OCC)C=C3)C(=C3C=CN(C(=O)OCC)C=C3)C2=C2C=CN(C(=O)OCC)C=C2)C=C1 | 55% | 95% (active) | 95.9% (active) | -4% | 57% | 75.3% (active) | -4% | 60% | 65.8% | -3% | 52% | -0.55% | -4% | 47% | 54.1% | 1% | 58% | 85.7% (active) |
| Cc1ccc(-c2c(C#N)c(S)n(NS(=O)(=O)c3ccccc3)c(=O)c2C#N)cc1 | 28% | 89% (active) | 60.1% | 12% | 91% (active) | 80% (active) | 32% | 94% (active) | 83.8% (active) | 47% | 64% | 29.4% | 53% | 94% (active) | 71.2% (active) | 16% | 66% | 75.6% (active) |
| O=C1C=CC(=O)N1c1ccc(-c2ccc(N3C(=O)C=CC3=O)cc2)cc1 | 41% | 68% | 48.3% | 56% | 87% (active) | 35.6% | 60% | 82% (active) | 60.6% | 18% | 57% | 27.1% | 33% | 80% (active) | 46% | 58% | 79% (active) | 57.5% |
| C=CCC1=C(C)C(OC(=O)/C=C/c2ccccc2Cl)CC1=O (configuration not stated) | 17% | 81% (active) | 86.2% (active) | 0% | 88% (active) | 85.1% (active) | 13% | 88% (active) | 72.2% (active) | -6% | 89% (active) | 69% | 3% | 90% (active) | 95.4% (active) | 8% | 89% (active) | 84.3% (active) |
| CC[N](CC)[Ge]([CH2]C)[CH2]C.CC[N](CC)[Ge]([CH2]C)[CH2]C | 34% | 98% (active) | 57% | 21% | 98% (active) | 76.9% (active) | 56% | 99% (active) | 56.4% | 48% | 98% (active) | 37.1% | 59% | 99% (active) | 75% (active) | 27% | 97% (active) | 77.7% (active) |
| O=C1c2ccc3ccccc3c2CCC1[n+]1ccc2ccccc2c1 (configuration not stated) | 1% | 57% | 53.4% | 11% | 76% (active) | 77.3% (active) | 7% | 79% (active) | 70.7% (active) | -5% | 29% | 83.6% (active) | -4% | 63% | 71% (active) | 15% | 85% (active) | 69.5% |
| O=C1CSC(=S)N1Cc1ccncc1 | 2% | 38% | 39.1% | -14% | 37% | 40.9% | -8% | 25% | 57.5% | 24% | 31% | 18.6% | 12% | 29% | 65.5% | -16% | 71% (active) | 39.3% |
| CC(C)COC(=O)c1ccc(NC(=O)CCl)cc1 | 0% | 93% (active) | 62.1% | -1% | 94% (active) | 29.9% | 2% | 95% (active) | 62.3% | -7% | 95% (active) | 16.1% | 0% | 93% (active) | 10% | 3% | 92% (active) | 67.8% |
| N#Cc1ccc(Oc2nc3ccccc3nc2-c2ccccc2)cc1 | 0% | 21% | 38.2% | -4% | 39% | 22.2% | 12% | 52% | 33.9% | -6% | 23% | 62.8% | 5% | 86% (active) | 27.8% | -4% | 27% | 53.5% |
| CC(=O)c1c2c(cc3c1CC1(C3)Cc3cc4c(c(C(=O)O)c3C1)CCC4)CCC2 (configuration not stated) | 53% | 94% (active) | 84% (active) | 56% | 96% (active) | 79.8% (active) | 65% | 97% (active) | 89.6% (active) | 70% (active) | 95% (active) | 84.2% (active) | 63% | 95% (active) | 83.5% (active) | 73% (active) | 96% (active) | 83.4% (active) |
| COc1ccc2c(c1)O[C@H]1c3ccc(O)cc3OC[C@@H]21 | 1% | 35% | 72.7% (active) | 8% | 36% | 69.5% | -2% | 41% | 68% | 3% | 16% | 50.3% | 5% | 41% | 74.2% (active) | 1% | 53% | 84% (active) |
| Nc1nnc(Cc2ccc(Br)cc2)o1 | -8% | 0% | 21.3% | 1% | -6% | 13.9% | -3% | 12% | 24.3% | 10% | -2% | 71.5% (active) | 4% | 6% | -13.8% | -12% | 4% | 58.3% |
| N#CCCN(C(=S)Nc1ccc(Cl)c(Cl)c1)C1CCCCC1 | 2% | 91% (active) | 78.9% (active) | 0% | 91% (active) | 79.7% (active) | 2% | 90% (active) | 86.3% (active) | -1% | 83% (active) | 71.9% (active) | 2% | 88% (active) | 79.2% (active) | 3% | 90% (active) | 75.1% (active) |
| Cc1ccc[n+](CC(=O)C2CCC3CC4CCCCC4CC3C2)c1 (configuration not stated) | -2% | 38% | 22.4% | -1% | 34% | 17.7% | -27% | 19% | 37.4% | 0% | 31% | -3.75% | 1% | 29% | 18.8% | -2% | 43% | 59% |
| Oc1cc(Br)ccc1/C=N/Nc1ccccn1 | -8% | 46% | -38.4% | -11% | 60% | -13.6% | -19% | 6% | 15.6% | -1% | 53% | -21.8% | 0% | 46% | -3.4% | -10% | 27% | 1.05% |
